High-throughput results from PubChem BioAssay.
A selection: hits, their analogues and other compounds. The true share with any hit is near 3.9%.
CCHF vOTU inh: CCHFV vOTU protease inhibition | Pep-AMC fluorescence | inhibition, % at 11.5 µM | 370,000 compounds, 0.55% hits; in the data active = inhibition above about 30%; note: 0% = vehicle wells with enzyme and 100% = no enzyme wells
Anthrax LF prot: anthrax lethal factor protease inhibition. multiplex microsphere protease cleavage assay, LF. P15917. 360,000 compounds, 0.12% hits. AID 588501. inhibition, % at 10 µM; note: plate controls were buffer without enzyme for full effect and enzyme alone for no effect
Target sequence (P15917 whole entry, looked up): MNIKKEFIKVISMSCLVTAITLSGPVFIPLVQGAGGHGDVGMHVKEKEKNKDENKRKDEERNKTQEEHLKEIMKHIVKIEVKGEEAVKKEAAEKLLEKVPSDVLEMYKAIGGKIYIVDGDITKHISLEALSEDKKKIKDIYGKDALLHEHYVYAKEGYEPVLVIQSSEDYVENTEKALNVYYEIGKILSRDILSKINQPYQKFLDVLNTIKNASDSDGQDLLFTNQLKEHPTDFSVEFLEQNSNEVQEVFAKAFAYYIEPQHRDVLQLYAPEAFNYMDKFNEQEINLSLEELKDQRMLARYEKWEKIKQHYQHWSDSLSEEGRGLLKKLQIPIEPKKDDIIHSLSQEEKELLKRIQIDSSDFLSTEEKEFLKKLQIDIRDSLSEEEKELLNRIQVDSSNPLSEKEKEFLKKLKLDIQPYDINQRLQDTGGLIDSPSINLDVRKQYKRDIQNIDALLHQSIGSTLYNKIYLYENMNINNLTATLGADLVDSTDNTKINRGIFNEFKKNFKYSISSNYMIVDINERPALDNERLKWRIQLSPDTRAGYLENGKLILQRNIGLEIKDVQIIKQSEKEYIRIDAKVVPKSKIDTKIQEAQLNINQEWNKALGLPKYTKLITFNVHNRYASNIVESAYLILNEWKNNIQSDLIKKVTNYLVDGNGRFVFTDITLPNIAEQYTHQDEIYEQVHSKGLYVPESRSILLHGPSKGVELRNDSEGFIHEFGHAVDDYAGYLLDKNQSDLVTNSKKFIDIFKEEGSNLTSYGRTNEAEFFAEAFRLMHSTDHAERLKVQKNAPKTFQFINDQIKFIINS
BoNT F protease: BoNT F light chain protease inhibition; Multiplex microsphere protease cleavage assay, flow cytometry; inhibition, % at 10 µM; 360,000 compounds, 0.22% hits; in the data active = inhibition above about 35%, passing the limit was not always enough; inconclusive = no clear call, values can overlap the other calls; note: plate controls were buffer without enzyme for full effect and enzyme alone for no effect
BoNT-A LC inh2: BoNT A light chain protease inhibition; multiplex microsphere protease substrate cleavage, flow cytometry; inhibition, % at 10 µM; 360,000 compounds, 0.17% hits; AID 588499; note: plate controls were buffer without enzyme for full effect and enzyme alone for no effect
3CLpro inhibitor: SARS-CoV 3CLpro protease inhibition | recombinant SARS-CoV 3CLpro, quenched FRET peptide cleavage | inhibition, % at 6 µM | 290,000 compounds, 0.14% hits | P0C6X7; in the data active = inhibition above about 12%
Bead autofluor: compound fluorescence in toxin protease inhibitor counterscreen | 360,000 compounds, 3.1% hits | fluorescence intensity (concentration not given with the values) | compound autofluorescence counterscreen, microsphere flow cytometry; active compounds read high; in the data active = fluorescence intensity above about 16000; inconclusive = no clear call, values can overlap the other calls
Numbers without * were called inactive; ? = inconclusive; nt = no result given. Cut-off read from the data, not from the text of the source, unless noted: active = inhibition above about 30%; inconclusive = no clear call, values can overlap the other calls; inactive = below that.

SMILES | CCHF vOTU inh | Anthrax LF prot | BoNT F protease | BoNT-A LC inh2 | 3CLpro inhibitor | Bead autofluor
COc1ccc(C)cc1NC1=C(Cl)C(=O)N(C2CCCCC2)C1=O | 9.6 | -3.0 | -5.3 | -1.3 | -1.9 | 22693*
COc1ccc(-c2nn(-c3ccccc3)cc2/C=C2/SC(=S)N(CCC(=O)O)C2=O)cc1 | -6.4 | 5.0 | -10.3 | -3.1 | 2.9 | 2874
COc1cc(NC(=O)c2ccco2)c(OC)cc1NC(=O)CCC(=O)Nc1cc(C)cc(C)c1 | 3.2 | -1.5 | -5.0 | -3.0 | -0.6 | 20576*
COC(=O)c1sc(NC(=O)COc2ccc(C)cc2)nc1C | 3.6 | 1.0 | 3.6 | 1.0 | 4.9 | 20397*
Cc1ccc(Cn2cc(CN3[C@@H](CC(C)C)COc4cccc(F)c4S3(=O)=O)nn2)cc1 | 1.9 | nt | nt | nt | nt | nt
CCOC(=O)c1cn(CC)c2ccc(S(=O)(=O)N3CC(C)CC(C)C3)cc2c1=O (stereo unspecified) | -11.0 | 0.8 | -1.0 | -0.9 | -0.2 | 16593*
CC(=O)c1ccc(N2CCN(C(=O)c3ccc4c(=O)n(-c5ccccc5)c(=O)[nH]c4c3)CC2)cc1 | 7.0 | -1.1 | 1.4 | 1.5 | -6.5 | 22374*
COc1cc(C(=O)Nc2ccc(S(=O)(=O)NC(C)C)cc2)cc(OC)c1OC | 1.5 | -3.0 | 0.0 | 0.3 | 0.6 | 16279*
CN[C@H]1C[C@H]2c3[nH]c4cccc(-c5ccccc5)c4c3CCN2C[C@H]1[C@H](C)O | -10.7 | nt | nt | nt | nt | nt
O=C(Cc1cccs1)Nc1ccc(S(=O)(=O)Nc2ncccn2)cc1 | 5.6 | -1.9 | -7.9 | 0.2 | 1.6 | 3087
COc1cc(NC(=O)c2ccco2)c(OC)cc1NC(=O)CCC(=O)Nc1cc(C)ccc1C | 19.3 | -0.8 | 0.9 | 0.4 | -1.6 | 20046*
Cc1cccc(C)c1NC(=O)CCN1C(=O)C2C3CCC(C3)C2C1=O (stereo unspecified) | -4.9 | -2.2 | -3.0 | -3.2 | -2.5 | 24501*
COc1ccc([C@H]2OC(=O)C[C@@H]2C(=O)N2CCCCC2)cc1OC | 8.5 | nt | nt | nt | nt | nt
COc1ccc(N(CC(=O)NCc2ccco2)S(=O)(=O)c2ccc(OC)c(OC)c2)cc1 | -8.0 | -2.6 | 5.0 | ? | 6.3 | 22427*
O=C1NC(c2ccc(Br)cc2)c2c(-c3ccccc3)n[nH]c21 (stereo unspecified) | -1.2 | nt | nt | nt | nt | nt
COC(=O)Cc1c(O)ccn(Cc2cccc3ccccc23)c1=O | -6.0 | -0.7 | 0.0 | 1.0 | 10.7 | 21316*
O=C(NCc1ccco1)c1ccc(-c2cccc(Cl)c2)o1 | 3.2 | -0.5 | -9.4 | -1.9 | 4.6 | 4376
COc1cc2c(cc1OC)CN(C(=O)CCCN1C(=O)c3ccccc3C1=O)CC2 | -0.4 | -1.8 | -1.9 | ? | -2.1 | 22299*
O=C(Nc1cccc([N+](=O)[O-])c1)NC1CCCCN(Cc2cccc(Cl)c2)C1=O (stereo unspecified) | 1.6 | nt | nt | nt | nt | nt
CCCCCCCCN1C(=O)[C@@H](CC(=O)NCc2cccc3ccccc23)C[C@@]2(C(=O)OC)C1=C[C@H](COCc1ccccc1)O[C@@H]2C | 25.5 | nt | nt | nt | nt | nt
OC(c1ccccc1)(c1ccccc1)C1CCN(CCCOc2ccc(Br)cc2)CC1 | 7.4 | nt | nt | nt | nt | nt
COCc1nnc(NC(=O)CCSc2ccccc2)s1 | -2.9 | -3.2 | 0.0 | ? | -4.2 | 20338*
O=S1(=O)c2c(NCc3ccco3)cccc2Oc2ccccc2CN1Cc1cn(Cc2ccc(C(F)(F)F)cc2)nn1 | 6.3 | nt | nt | nt | nt | nt
C[C@H]1C2CC(OC(=O)Nc3cccc(F)c3)C(C2)[C@H]2CCCCN21 (stereo partly specified) | -5.5 | nt | nt | nt | nt | nt
O=C(OCCCN=C1NS(=O)(=O)c2ccccc21)c1ccccc1F | 5.9 | -11.3 | 3.5 | 3.4 | -3.1 | 20170*
SMILES | CCHF vOTU inh | Anthrax LF prot | BoNT F protease | BoNT-A LC inh2 | 3CLpro inhibitor | Bead autofluor
Cc1ccc(CNC(=O)CCCOc2cc(=O)n(C)c3ccccc23)o1 | -5.4 | -7.9 | -9.5 | -0.7 | 3.6 | 6564
Cc1cccc(NC(=O)CN2C(=O)S/C(=C\c3ccc(-c4cccc(C(=O)O)c4C)o3)C2=O)c1 | 2.2 | nt | nt | nt | -3.6 | nt
CCOc1ccc(-n2c(SCC(=O)Nc3ccc(S(=O)(=O)Nc4cc(C)nc(C)n4)cc3)nnc2-c2ccc(C)cc2)cc1 | 4.9 | nt | nt | nt | nt | nt
COc1ccc(-c2csc(N(Cc3ccccc3)C(=O)COc3ccc(Cl)cc3)n2)cc1 | 0.5 | -3.8 | -5.0 | -1.2 | 5.7 | 10521
COc1ccc(-n2c(COc3ccc(C)cc3)nnc2SCC(=O)Nc2ccc(S(=O)(=O)Nc3cc(C)nc(C)n3)cc2)cc1 | 5.9 | nt | nt | nt | nt | nt
O=C1c2ccccc2C(=Nc2ccccc2)C1c1cccc(Br)c1 (stereo unspecified) | -2.7 | -9.9 | -2.5 | 0.8 | -1.4 | 21729*
COc1cc(S(=O)(=O)N2CCN(c3ccccc3F)CC2)ccc1Cl | -0.7 | -2.7 | -3.0 | -0.9 | 3.2 | 20773*
OCCNc1nc2ccc(Cl)cc2[nH]1 | nt | -0.5 | 4.1 | 4.2 | 0.7 | 22121*
CCS(=O)(=O)Nc1ccc2c(c1)C(=O)N(C)[C@@H]1CC[C@H](CC(=O)OC)O[C@H]1CO2 | 4.6 | nt | nt | nt | nt | nt
CCCc1cn(-c2ccc3c(c2)[C@@]2(CC(=O)N(C)C2c2ccccc2)C(=O)N3CC(C)C)nn1 (stereo partly specified) | 1.2 | nt | nt | nt | nt | nt
CCCC(=O)Nc1cccc(NC(=O)c2ccc(C)c([N+](=O)[O-])c2)c1 | 15.9 | -0.6 | -0.4 | ? | 2.6 | 23307*
C[C@@H]1CCCN1c1cccc2c1S(=O)(=O)N1CC[C@H](C1)O2 | -6.4 | nt | nt | nt | nt | nt
O=C(NCCN1CCC(Cc2ccccc2)CC1)C1CCCN(S(=O)(=O)c2ccccc2)C1 (stereo unspecified) | -2.2 | nt | nt | nt | nt | nt
O=c1c2ccccc2[nH]c(=S)n1CC1CCCO1 (stereo unspecified) | 5.3 | -0.1 | -42.0 | -1.4 | -0.7 | 3806
O=C(NCc1ccco1)c1cc(-c2ccc3c(c2)OCO3)on1 | -6.3 | -2.9 | -6.5 | -4.3 | 1.7 | 17176*
CC/C(O)=C(\C#N)c1nnc2n1CCCCC2 | 2.5 | 0.1 | 1.1 | 1.3 | 4.8 | 20206*
O=C(CSc1ccc(-c2ccc(Br)cc2)nn1)N1CCOCC1 | 3.3 | 3.4 | -0.6 | 0.4 | -0.5 | 3957
Cc1cc(C)cc(N(CC(=O)NC2CCC(C)CC2)S(=O)(=O)c2ccc(C(C)(C)C)cc2)c1 (stereo unspecified) | 1.9 | nt | nt | nt | nt | nt
CC1(C(=O)O)COC(c2ccc([N+](=O)[O-])cc2)OC1 (stereo unspecified) | -4.3 | -0.8 | -0.4 | 0.4 | 5.7 | 16243*
Cc1cccc(CCNC(=O)CSc2nc3c([nH]2)c(=O)n(C)c(=O)n3C)c1 | -1.4 | nt | nt | nt | nt | nt
O=C([C@@H]1C[C@H]1c1ccccc1)N1CC[C@H]2[C@H](CCCN2Cc2ccccc2)C1 | -1.9 | nt | nt | nt | nt | nt
COc1ccc(OC)c(C(=O)c2nc3c(n2O)CCCCC3)c1 | 8.3 | -2.0 | -5.6 | -1.8 | -6.4 | 23230*
CC(=O)Nc1ccccc1C | -1.2 | -3.6 | 0.4 | -0.3 | nt | 5738
COc1ccccc1Nc1ccc([N+](=O)[O-])cc1N | 9.9 | -1.4 | -6.4 | 1.2 | 2.5 | 2609
CN1c2ccc(-c3cccc(F)c3)cc2[C@H]2[C@H](CCN2S(=O)(=O)c2cccc(F)c2)[C@H]1CO | 6.3 | nt | nt | nt | nt | nt
N#CCCN(C(=O)COC(=O)CCC(=O)c1cccs1)c1ccccc1 | -11.2 | 0.2 | 0.8 | -2.1 | nt | 5601
O=C(Nc1ccc2c(c1)OCO2)Nc1cnccn1 | 6.5 | 0.0 | -4.9 | -3.8 | -1.6 | 21245*
